The whole screen tested about 68,000 compounds, of which about 2,700 (4%) showed an effect of 50% or more. Shown is part of a subset that was picked to be rich in strong results.
test system: Plasmodium berghei; test: Screen against P. berghei liver stage (PbLuc), transformed with Luciferase, at 2uM; format: functional, HepG2; conditions: tested at 2 uM

Compound	INHIBITION
Cc1nnc(SCC(=O)NCc2ccc3c(c2)CCC(=O)N3)n1C	26.03%
CCOCC(=O)N1C[C@H]2CCC[C@@]2(COC)C1	42.4%
Cn1c(=O)oc2cc(Nc3nccnc3C#N)ccc21	9.42%
COCc1nc(C2CC2)nn1-c1cc(Cl)ccc1OC	52.98%
Cc1ccnc(C2(C)CCCN2S(=O)(=O)c2cccnc2)n1 (stereo not drawn)	-0.7%
Cc1ncc2c(n1)CN(CC(=O)Nc1cc(C)on1)CC2	31.57%
Cc1cc(C(N)=O)nc(C2(C)CCCN2Cc2cnn(C)c2)n1 (stereo not drawn)	74.08%
Cn1cc(C[C@H]2[C@@H](OCC3CC3)CCN2C(=O)c2ccc[nH]2)cn1	-1.33%
Cc1cc(Cn2cc(C#N)c(=O)c3ccccc32)no1	-0.45%
CC1CN(Cc2nnsc2Cl)CCN1c1nccs1 (stereo not drawn)	24.82%
O=C(NCCc1ccccn1)[C@@]12CCO[C@@H]1CCN(CC1CC1)C2	51.81%
Cn1ncc2c(=O)[nH]c(CN3CCCC3CC3CCCCC3)nc21 (stereo not drawn)	-5.15%
Cc1cc(N2CCCC(c3nncn3C3CC3)C2)ncn1 (stereo not drawn)	-23.49%
Cc1nc(-c2ccncc2)ncc1C(C)NC(=O)CN1CCCCC1 (stereo not drawn)	50.41%
O=C(c1cc2cc(I)ccc2[nH]1)N1CCC(Nc2cccnn2)CC1	39.72%
N[C@H]1CN(C(=O)Cc2ccc(CO)cc2)C[C@@H]1C1CC1	39.97%
O=C(NCC1OCCc2cn(CC3CCOCC3)nc21)c1ccsc1 (stereo not drawn)	-40.44%
Cc1ccc(CN2C[C@H](OCCN(C)C)[C@H]3COC[C@H]32)o1	15.36%
CC(CO)(NCc1noc(Cc2ccccc2)n1)C1CCCCC1 (stereo not drawn)	-69.13%
CC(NC1CCSCC1)c1ccccc1-n1cccn1 (stereo not drawn)	27.52%
CC(c1nc(C(C)(C)C)no1)S(=O)(=O)CC(=O)N1CCCC1 (stereo not drawn)	-3.22%
COc1cccc(CN2C[C@@H]3COC[C@]3(CNC(=O)C3CC3)C2)c1	-9.07%
O=C(NC1CCN(c2cccc(OC(F)(F)F)c2)C1=O)C1CC1 (stereo not drawn)	-0.13%
CC(C)CS(=O)(=O)N1C[C@@H]2C[C@H](C(=O)N3CCOCC3)[C@H](C1)O2	15.36%
CC(CC(=O)O)CC(=O)Nc1sc2c(c1C(N)=O)CCc1ccccc1-2 (stereo not drawn)	-0.22%
CCN(CC)C(=O)[C@@H]1C[C@H](n2cc(-c3cccc(OC)c3)nn2)CN1	36.28%
Cc1nccn1CCC(=O)N1CCC2(CCC(=O)N(CC3CC3)C2)CC1	-63.27%

Compound	INHIBITION
CN1CCN(Cc2nnc(C3CCN(C(CO)CO)CC3)n2C)CC1	59.68%
NC(=O)NC1CCN(Cc2ccc3c(c2)CCC3)CC1	30.42%
Cc1c(C2N3CC4(C(C)C)CN2CC(C(C)C)(C3)C4=O)[nH]c(=O)[nH]c1=O (stereo not drawn)	-2.5%
O=C([C@H]1C[C@H]2OCC[C@H]2N(C(=O)c2ccncc2)C1)N1CCCCO1	-34.26%
O=C(NCC1(CO)CC1)c1ccccc1C(F)(F)F	-41.99%
O=C(c1cccnc1)N1CCOC(Cc2ccccc2Cl)C1 (stereo not drawn)	-41.48%
Cc1cn2c(n1)C(CNCc1ccc(C)s1)CCC2 (stereo not drawn)	-35.26%
Cc1cnn(C2CCCN(C(=O)c3ccc(N(C)C)nn3)C2)c1 (stereo not drawn)	69.41%
Cc1ccc(N2C[C@H]3OCC[C@H]3[C@H](C(=O)NCC3CC3)C2)nn1	-11.4%
O=C1COC2(COCCN(Cc3cccnc3)C2)CN1c1ccccc1 (stereo not drawn)	-43.73%
CN(CCOCC1CC1)C(=O)Nc1ccc([S+](C)[O-])cc1 (stereo not drawn)	-88.39%
CCn1cc(NC(=O)C2CCN(Cc3noc(C4CC4)n3)CC2)cn1	66.2%
O=C(c1cscn1)N1CCN2C[C@H](OCc3cccnc3)C[C@H]2C1	50.12%
CC(C)=CCN1CCN(C(=O)COc2ccccc2)[C@H]2CS(=O)(=O)C[C@H]21	41.68%
Cc1nccn1CCN(C)c1nc(-c2ccc(Cl)cc2)nc2c1CNC2	19.59%
CN(C)C(=O)CCS(=O)(=O)Cc1cc(Cl)c2c(c1)OCO2	66.2%
Cc1nnc([C@@H]2C[C@H]3CN(C(=O)c4c(C)noc4C)C[C@H]3O2)[nH]1	38.2%
O=S(=O)(CC1CCCO1)Nc1cc(Cl)ccc1-n1cccn1 (stereo not drawn)	-69.64%
Cc1nc(-c2ccsc2)ccc1C(=O)NCCN1CCOCC1	13%
CC1=C[C@@H](CC#N)[C@H](C(C)C)C[C@H]1CC(=O)N1CCN(CCO)CC1	-3.1%
O=C(Nc1cc(F)ccc1OCC1CCCO1)c1ccoc1 (stereo not drawn)	-27.04%
CN(C)CC(=O)N1Cc2nc(C(=O)NCc3ccccc3)oc2C1	16.4%
CC(C)NC(=O)N1CCC(c2nnc3n2CCNC3)CC1	13.28%
Cc1cccc(-c2ncc(CNC(C)CO)cn2)c1 (stereo not drawn)	-53.16%
COc1cc(C)nc(N2CCN(C(=O)CCc3cscn3)CC2)n1	-8.58%
COc1ccc(CN2CC[C@@H]3[C@H]2CCC(=O)N3c2cnn(C)c2)cc1	-41.29%

— ChEMBL document CHEMBL4513216, “Probing the Open Global Health Chemical Diversity Library for Multistage-Active Starting Points for Next-Generation Antimalarials” (ACS Infect Dis, 2020)
